# Data as given in PubChem BioAssay (Tox21).
# Inconclusive results are not listed. A number with no mark means an inactive call. Activity calls are given as the source filed them. The call rests on the fitted dose curve; in most records, active means well fitted cell-killing curve with a large enough effect in the repeat runs; inconclusive means weak or mixed curves; inactive means no such curve, though single readings can be large or run the other way.
# Assay: qHTS assay to identify small molecule agonists of the peroxisome proliferator-activated receptor delta (PPARd) signaling pathway - cell viability counter screen (AID 743211); further: nearly all actives have a fitted effect of over 55% in size
# Details: PPARd-bla HEK293H viability, CellTiter-Glo luminescence, 17 h; series mostly up to 62.6 µM; activity change, negative = cytotoxicity: at the top concentration
# Text: U.S. Tox21 Program National Center for Advancing Translational Sciences [NCATS] NIH Chemical Genomics Center [NCGC] U.S. Environmental Protection Agency [EPA] National Institutes of Environmental Health Sciences [NIEHS] National Toxicology Program [NTP] U.S. Food and Drug Administration [FDA] Tox21 Assay Overview: The peroxisome proliferator-activated receptors (PPARs) are lipid-activated transcription factors of the nuclear receptor superfamily with three distinct subtypes namely PPAR alpha, PPAR delta (PPARd) and PPAR gamma. All these subtypes heterodimerizes with Retinoid X receptor (RXR) and have different physiological functions. […] To identify the compounds that activate PPAR-delta signaling, GeneBLAzer PPAR delta UAS-bla HEK293H cell line (Invitrogen, Carlsbad, CA, USA) containing a beta-lactamase reporter gene under the control of an Upstream Activator Sequence (UAS) was used to screen the Tox21 compound library. The cytotoxicity of the Tox21 compound library against the PPARd-bla cell line was tested in parallel by measuring the cell viability using CellTiter-Glo assay (Promega, Madison, WI) in the same wells.
# Tox21 Assay Protocol Summary: PPARd-bla cells were dispensed at 3000 cells/6uL/well in 1536-well black wall/clear bottom plates using a Multidrop Combi (Thermo Fisher Scientific, Waltham, MA) dispenser. After the assay plates were incubated at 37 C and 5% CO2 for 5 h, 23 nL of compounds dissolved in DMSO, positive controls or DMSO only was transferred to the assay plate by a Pintool station (Kalypsys, San Diego, CA). The assay plates were incubated at 37C for 17 h. After 1 uL of LiveBLAzerTM B/G FRET substrate was added using a Bioraptr Flying Reagent Dispenser (FRD) workstation (Beckman Coulter, Indianapolis, IN, USA), the plates were incubated at room temperature for 2 h, and fluorescence intensity was measured by an Envision plate reader (PerkinElmer, Shelton, CT). For cell viability readout that measures cytotoxicity, 3 ul/well of CellTiter-Glo reagent was added into the assay plates using a Bioraptr FRD. After 30 min incubation at room temperature, the luminescence intensity in the plates was measured using a ViewLux plate reader (PerkinElmer).
# On the % scale 0 is the no-effect control and ±100 the full control effect; potency means the concentration at half of the fitted maximal effect.
SMILES,"activity change, negative = cytotoxicity",Potency
Nc1ccc(N=Nc2ccc(-c3ccc(N=Nc4c(S(=O)(=O)O)cc5cc(S(=O)(=O)O)c(N=Nc6ccccc6)c(O)c5c4N)cc3)cc2)c(N)c1,-26.3%,–
BrCCCCBr,2.08%,–
CCC(COC(=O)c1cc(OC)c(OC)c(OC)c1)(c1ccccc1)N(C)C (stereo not given),-8.94%,–
ClCc1ccccc1,0.809%,–
Nc1nc(=S)[nH][nH]1,-1.75%,–
NC(=O)C(Cl)(Cl)Cl,0.177% [at 81.1 µM],–
OCCCBr,2.85% [at 81.1 µM],–
CC(C)(CCl)C(=O)Cl,-6.03%,–
CNC(C)Cc1ccccc1OC (stereo not given),-1.28%,–
O=C(O)C1(c2ccc3c(c2)OC[C@H](Cc2ccc(-c4ccccc4)cc2)[C@H]3O)CCCC1,–,49 µM (active)
O=[N+]([O-])c1ccccc1CCl,-0.141% [at 81.1 µM],–
O=Cc1ccc(Cl)cc1Cl,-3.52% [at 81.1 µM],–
CC(C)=CCOc1c2occc2cc2ccc(=O)oc12,1.1%,–
O=C(NCc1cccnc1)Nc1ccc([N+](=O)[O-])cc1,-5.76%,–
O=C(CBr)c1ccccc1,0.356% [at 81.1 µM],–
Clc1ccc(C2(Cn3cncn3)CC(Br)CO2)c(Cl)c1 (stereo not given),-6.83%,–
O=C1CN=C(c2ccccc2)c2cc(Cl)ccc2N1CC1CC1,0.475%,–
CCCN(CC1CC1)c1c([N+](=O)[O-])cc(C(F)(F)F)cc1[N+](=O)[O-],0.0965%,–
CN(N=O)c1ccc([N+](=O)[O-])cc1,-5.98%,–
Nc1ccc([N+](=O)[O-])cc1[N+](=O)[O-],0.0574%,–

SMILES,"activity change, negative = cytotoxicity",Potency
CC1Sc2c(C(=O)O)c(=O)c3cc(F)c(N4CCNCC4)cc3n21 (stereo not given),2.06%,–
O=[N+]([O-])C(Br)(CO)CO,-2.22%,–
CC(C)(Cl)[N+](=O)[O-],2.39% [at 81.1 µM],–
C=CC(=O)OCC(C)O (stereo not given),-3.86% [at 81.1 µM],–
Cc1ccc(N)cc1C,-0.0805% [at 81.1 µM],–
NC(=O)CI,-1.12% [at 81.1 µM],–
CCCCc1c(C)nc(NCC)nc1OS(=O)(=O)N(C)C,-8.03%,–
II,0.0489%,–
Clc1cccc(SC2CCNCC2)n1,-0.102%,–
CC(=O)C(C)(C)C,0.981% [at 81.1 µM],–
CCCN(CCCl)c1c([N+](=O)[O-])cc(C(F)(F)F)cc1[N+](=O)[O-],0.649%,–
CCOP(=S)(OCC)Oc1nc(Cl)c(Cl)cc1Cl,-17.3%,–
Cl/C=C\Cl,5.6%,–
CC(O)(CS(=O)(=O)c1ccc(F)cc1)C(=O)Nc1ccc(C#N)c(C(F)(F)F)c1 (stereo not given),-27.6%,–
CCCCCC[N+](=O)[O-],20% [at 81.1 µM],–
COc1nn(CSP(=S)(OC)OC)c(=O)s1,-28% [at 81.1 µM],–
C=CCCl,1.85% [at 81.1 µM],–
Cl/C=C\C[N+]12CN3CN(CN(C3)C1)C2,4.83%,–
Clc1cccc2ccccc12,3.65%,–
COC(=O)C(C)N(C(=O)Cc1ccccc1)c1c(C)cccc1C (stereo not given),-17.9%,–
